According to PubChem BioAssay (NCATS):
“And” between values parts separate entries of the source, which are not always exact repeats. Identical values can stand only once. Inconclusive results are not listed. The source made the active and inactive calls. Calls follow the shape of the dose curve; as a rule, active = well fitted inhibition curve with a large enough effect; inconclusive = small, poorly fitted or top-dose-only effect; inactive = flat fitted curve, though single readings scatter.

System: KB-3-1
Test: Cytotoxic Profiling of Annotated Libraries Using Quantitative High-Throughput Screening (AID 1296008); also: nearly all actives have a fitted effect of over 60% in size
Conditions: Five cell lines viability, CellTiter-Glo ATP luminescence, 48-72 h; max response: active compounds read low
Excerpt: Cell-based phenotypic screening is a commonly used approach to discover biological pathways, novel drug targets, chemical probes and high-quality hit-to-lead molecules. Many hits identified from high-throughput screening campaign are ruled out through a series of follow-up potency, selectivity/specificity, and cytotoxicity assays. Prioritization of molecules with little or no cytotoxicity for a more in-depth downstream evaluation influence the future direction of projects, so cytotoxicity profiling of the screening libraries at early stage is essential for increasing the likelihood of candidate success. […] For the annotated library, we also examined the primary targets and mechanistic pathways regularly associated with cell death. To our knowledge, this is the first study to use high-throughput screening to profile large libraries for cytotoxicity assessment in both normal and cancer cell lines. In summary, the results generated here constitutes a valuable resource for the scientific community and provides insight on identifying cytotoxic compounds with particular mechanisms of action, and prioritizing compounds with suitable cytotoxicity profile for further evaluation.
A pintool (Kalypsys) was used to transfer 23 nL of compound solution to the 1536-well assay plates. After 48 or 72 hr incubation at 37 degree Celsius, 5% CO2 and 95% humidity, 2.5 uL of CellTiter-Glo (Promega) was dispensed into each well using a dispenser (Aspect Automation, St. Paul, MN) with solenoid valves (Lee Valves, Westbrook CT). Plates were left at room temperature for 10 min before imaging the ATP-coupled luminescence using a ViewLux microplate imager (PerkinElmer, Waltham, MA).
% is scaled to controls: 0 for no effect and ±100 for the full control effect.

Row | Structure (SMILES) | max response | outcome
1 | CO[C@@]1(NC(=O)Cc2cccs2)C(=O)N2C(C(=O)O)=C(COC(N)=O)CS[C@@H]21 | -24.9% (inactive) and -6.96% (inactive) | –
2 | C[N+](C)(C)CCOP(=O)(O)OP(=O)([O-])OC[C@H]1O[C@@H](n2ccc(N)nc2=O)[C@H](O)[C@@H]1O | 10.6% (inactive) and -5.11% (inactive) | –
3 | Cc1ccc2c(n1)Oc1ccc(C(C)C(=O)OCC(=O)N(C)C)cc1C2 (stereo not given) | -21.6% (inactive) and -9.27% (inactive) | –
4 | CC1(C)S[C@@H]2[C@H](NC(=O)[C@H](N)c3ccc(O)cc3)C(=O)N2[C@H]1C(=O)O | 11.9% (inactive) and 8.22% (inactive) | –
5 | Nc1ccc(C(=O)O)c(O)c1 | -11.5% (inactive) | –
6 | O=C(CCN1CCN(CCO)CC1)N1c2ccccc2Sc2ccc(C(F)(F)F)cc21 | -4.21% (inactive) | –
7 | c1ccc2sc(SSc3nc4ccccc4s3)nc2c1 | 18.6% (inactive) | –
8 | CCNc1nc2c(ncn2[C@H]2C[C@H](O)[C@@H](CO)O2)c(=O)[nH]1 | – | inactive
9 | COc1cc(/C=C/C(=O)N2CCN(CC(=O)N3CCCC3)CC2)cc(OC)c1OC | 5.58% (inactive) | inactive
10 | COc1ccc(/C=C/C(=O)Nc2ccccc2C(=O)O)cc1OC | -5.53% (inactive) and 8.2% (inactive) | –
11 | CC1(C)[C@@H](O[C@H]2O[C@H](C(=O)O)[C@@H](O)[C@H](O)[C@H]2O[C@@H]2O[C@H](C(=O)O)[C@@H](O)[C@H](O)[C@H]2O)CC[C@]2(C)[C@H]3C(=O)C=C4[C@@H]5C[C@@](C)(C(=O)O)CC[C@]5(C)CC[C@@]4(C)[C@]3(C)CC[C@@H]12 | 5.21% (inactive) | inactive
12 | CCCCCCOc1ccccc1C(N)=O | 0.591% (inactive) | –
13 | O=C(Nc1ccc2c(c1)CCN(Cc1ncn[nH]1)C2)c1ccccc1-c1ccc(C(F)(F)F)cc1 | 1.94% (inactive) | –
14 | COC(=O)[C@H]1[C@H]2C[C@@H]3c4[nH]c5cc(OC)ccc5c4CCN3C[C@H]2C[C@@H](OC(=O)/C=C/c2cc(OC)c(OC)c(OC)c2)[C@@H]1OC | -8.17% (inactive) | inactive
15 | CCOc1ccc2nc(S(N)(=O)=O)sc2c1 | 8.76% (inactive) | –
16 | CC(=O)O[C@H]1C[C@@]2(C)[C@@H](C[C@@H](O)[C@H]3[C@@]4(C)CC[C@@H](O)[C@@H](C)[C@@H]4CC[C@@]32C)/C1=C(\CCC=C(C)C)C(=O)O | -11.2% (inactive) | inactive
17 | CN1[C@@H]2CC[C@H]1CC(OC(c1ccccc1)c1ccccc1)C2 (stereo not given in full) | -4.67% (inactive) and 6.16% (inactive) and -6.04% (inactive) | inactive

Row | Structure (SMILES) | max response | outcome
18 | O=C(O)[C@H](CC(=O)N1C[C@H]2CCCC[C@H]2C1)Cc1ccccc1 | -7.55% (inactive) and -0.116% (inactive) | –
19 | COc1cc(/C=C/C(=O)CC(=O)/C=C/c2ccc(O)c(OC)c2)ccc1O | 44.3% (inactive) | –
20 | O=[N+]([O-])c1ccc(CNc2nc(NCc3cccc(C(F)(F)F)c3)nc3nc[nH]c23)cc1 | – | inactive
21 | O=C1CN(/N=C/c2ccc([N+](=O)[O-])o2)C(=O)N1 | -3.33% (inactive) | –
22 | CCCC(=O)OC[C@@H](OC(=O)CCC)[C@@H](OC(=O)CCC)[C@H](Cn1c2nc(=O)[nH]c(=O)c-2nc2cc(C)c(C)cc21)OC(=O)CCC | 23.7% (inactive) | –
23 | COc1cc(NC(C)CCCN)c2ncccc2c1 (stereo not given) | 20.7% (inactive) | –
24 | CC(C(=O)O)c1ccc(C(=O)c2ccccc2)s1 (stereo not given) | 0.65% (inactive) | –
25 | CC1(C)S[C@@H]2[C@H](NC(=O)[C@H](NC(=O)N3CCN(S(C)(=O)=O)C3=O)c3ccccc3)C(=O)N2[C@H]1C(=O)O | 1.37% (inactive) | inactive
26 | CC(N)C(=O)OC(C)(C)Cc1ccc(Cl)cc1 (stereo not given) | 3.19% (inactive) | –
27 | CC(=O)SCC(CC(=O)c1ccc(C)cc1)C(=O)O (stereo not given) | – | inactive
28 | CS(=O)(=O)c1ccc(-n2nc(C(F)(F)F)cc2-c2ccc(F)cc2)cc1 | -2.3% (inactive) | –
29 | CN(C)CCn1nnnc1SCC1=C(C(=O)O)N2C(=O)[C@@H](NC(=O)Cc3csc(N)n3)[C@H]2SC1 | -1.99% (inactive) | –
30 | Cc1c(Nc2ncccc2C(=O)O)cccc1C(F)(F)F | -9.8% (inactive) | –
31 | CCCCCCCCCCCCCCCC(=O)OC(C)C | 12.9% (inactive) | –
32 | O=C(/C=C/c1ccccc1)NCCO | 9.29% (inactive) | –
33 | O=C(Nc1ccc(C(=O)O)c(O)c1)c1ccccc1 | -1.99% (inactive) | –
34 | Nc1ccc(O)c(C(=O)O)c1 | 2.58% (inactive) | –
